The text below walks through data of PubChem BioAssay (NCI).

Common to all, as to assay: NCI-60 one-dose screen, 48 h (100 = growth as untreated, 0 = no growth, -100 = all killed)
The test system of one assay is NCI-H226 lung. The following applies: 10 µM.
The subject of the next assay is HOP-62 NSCLC. The following applies: 10 µM unless noted.
A further assay relates to NCI-H460 lung. The following applies: 10 µM unless noted.
Another assay relates to HOP-92 NSCLC. The following applies: 10 µM unless noted.
The next assay relates to NCI-H522 lung. The following applies: 10 µM.
For the next assay, the system named is A549/ATCC NSCLC. The following applies: 10 µM unless noted.
A further assay has as its system 786-0 renal. The following applies: 10 µM unless noted.
The next assay has as its system COLO 205 colon. The following applies: 10 µM unless noted.
A further assay has as its system NCI-H322M lung. The following applies: 10 µM unless noted.

SMILES strings stand for the structures. The panel holds about 83,000 compounds, 20% with a hit somewhere; the sample as a whole holds those more often.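 Percent growth is the endpoint: 0 to 100 indicates growth inhibition (40 means 60% inhibition), 0 means no net growth, and negative values indicate cell death.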 Unmarked numbers belong to inactive results. Activity calls are given as the source filed them. How the source made its calls: active means growth percent below 10; inactive means the rest.

As for `COc1nc2c(cc1S(=O)(=O)c1ccccc1)CCc1c-2cnn1-c1ccccc1`, the growth was 87.2% in the assay on NCI-H226 lung; 81.3% with HOP-62 NSCLC; 77.5% in the assay with NCI-H460 lung; 22.1% with HOP-92 NSCLC; 47.9% in the assay with NCI-H522 lung; 57.7% in the assay on A549/ATCC NSCLC. The growth in the assay with 786-0 renal was 76.5%; in the assay on COLO 205 colon, 96.3%.

As for `C=CC[P+](c1ccccc1)(c1ccccc1)c1ccccc1`, the growth with NCI-H226 lung was 74.1%; with HOP-62 NSCLC it was 81.7%; in the assay with NCI-H460 lung it was 53.5%; with HOP-92 NSCLC it was 25.4%; in the assay with NCI-H522 lung it was 15.1%; in the assay with A549/ATCC NSCLC it was 69.6%. The growth with 786-0 renal was 84.5%; with COLO 205 colon, 32.8%.

Consider `CCCCCCCCCCCCCCNc1nc(CO)ncc1-c1ccc(C(F)(F)F)cc1`, for which the growth in the assay with NCI-H226 lung was 101%; in the assay with HOP-62 NSCLC, 92.9%; with NCI-H460 lung it was 105%; in the assay with HOP-92 NSCLC, 89.6%; in the assay with NCI-H522 lung, 90.6%; in the assay on A549/ATCC NSCLC, 98.9%. For the same compound, the figures for the growth in the assay on 786-0 renal and in the assay on COLO 205 colon were 97.3% and 108%, respectively.

As for `CC1(C)N=C(N)N=C(N)N1c1cccc(/C=C/C=C/c2cccc([N+](=O)[O-])c2)c1`, the growth was 76.9% in the assay on NCI-H226 lung; 104% in the assay with HOP-62 NSCLC; 21.3% with NCI-H460 lung; 70.7% in the assay with HOP-92 NSCLC; 27.6% in the assay with NCI-H522 lung; 28.2% in the assay on A549/ATCC NSCLC. Also, the growth is 91.9% in the assay with 786-0 renal and 29.7% in the assay on COLO 205 colon.

For the compound `CCCCC(CCCC)(S(=O)(=O)CC)S(=O)(=O)CC`, the growth is 95.2% in the assay on NCI-H226 lung; 92.5% in the assay with HOP-62 NSCLC; 104% in the assay on NCI-H460 lung; 87.6% in the assay with HOP-92 NSCLC; 87.3% with NCI-H522 lung; 94.3% in the assay with A549/ATCC NSCLC. Also, the growth was 98.6% in the assay with 786-0 renal and 103% in the assay on COLO 205 colon.

For the compound `Cn1c2ccc(Cl)cc2c2nn(C(=O)c3ccccc3)c(=O)nc21`, the growth is 93.7% in the assay on NCI-H226 lung; 106% in the assay on NCI-H322M lung; 101% in the assay with HOP-62 NSCLC; 101% in the assay with NCI-H522 lung; 113% with A549/ATCC NSCLC; 113% in the assay on 786-0 renal. The growth in the assay on COLO 205 colon is 123%.

For the compound `O=C1C2CC3C(CC2C(=O)[N]1[Sn]([c]1ccccc1)([c]1ccccc1)[c]1ccccc1)C1(Cl)C(Cl)=C(Cl)C3(Cl)C1(Cl)Cl` (stereo not given), the growth in the assay on NCI-H226 lung is -43.5% (active); with HOP-62 NSCLC, -92.1% (active); in the assay with NCI-H460 lung it was -81.6% (active); in the assay with HOP-92 NSCLC it was -96.1% (active); in the assay with NCI-H522 lung, -94.2% (active); in the assay on A549/ATCC NSCLC it was -97.2% (active). For the same compound, the growth with 786-0 renal was -86.2% (active); with COLO 205 colon, -86.7% (active).

Turning to `O=C(COc1cccc(/C=C2\COc3ccccc3C2=O)c1)c1ccccc1`, the growth in the assay on NCI-H226 lung was 68.7%; in the assay with NCI-H322M lung, 95.3%; in the assay with HOP-62 NSCLC, 98%; with NCI-H460 lung, 104%; in the assay with NCI-H522 lung, -41.9% (active); with A549/ATCC NSCLC, 89.2%. Further, the growth in the assay on 786-0 renal is 88.8%; with COLO 205 colon it was 102%.

Regarding `COc1ccc(-c2nc(Nc3ccc(F)cc3)nc(Nc3ccc4c(c3)nc(C)n4Cc3ccccc3)n2)cc1`, the growth in the assay with NCI-H226 lung was 66.6%; in the assay with NCI-H322M lung, 82.4%; with HOP-62 NSCLC it was 53.3%; with HOP-92 NSCLC it was 39.7%; in the assay on NCI-H522 lung it was 55.4%; in the assay with A549/ATCC NSCLC, 32%. Also, the growth in the assay on 786-0 renal was 46.7%; with COLO 205 colon it was 28.2%.

In the case of `Cc1nn(-c2ccccc2)c2nc3nc4c(c(N)c3c(-c3ccc(Cl)cc3)c12)CCCC4`, the growth with NCI-H226 lung was 83.4%; in the assay on HOP-62 NSCLC, 106%; in the assay with NCI-H460 lung it was 97.4%; in the assay with HOP-92 NSCLC, 84.4%; in the assay on NCI-H522 lung, 90.6%; in the assay on A549/ATCC NSCLC it was 94.4%. The values for the growth in the assay on 786-0 renal and in the assay with COLO 205 colon were 86.9% and 94.4%, respectively.

Turning to `CCCCCCCCCCCC(=O)[O][Sn]([CH2]CCC)([CH2]CCC)[CH2]CCC`, the growth is -66% (active) with NCI-H226 lung; -94.9% (active) in the assay with HOP-62 NSCLC; -55.2% (active) in the assay on NCI-H460 lung; -95.7% (active) with HOP-92 NSCLC; -96% (active) in the assay on NCI-H522 lung; -91.1% (active) in the assay on A549/ATCC NSCLC. The growth in the assay on 786-0 renal was -99.7% (active); in the assay with COLO 205 colon, -78.2% (active).

Take `CCCCC/C=C\C/C=C/CCCCCCCCNC(=O)Nc1ccc([N+](=O)[O-])cc1`: the growth in the assay on NCI-H226 lung was 93.5%; in the assay on NCI-H322M lung, 120%; in the assay on NCI-H460 lung, 84.4%; in the assay with HOP-92 NSCLC, -1.17% (active); in the assay on NCI-H522 lung, 41.5%; in the assay with A549/ATCC NSCLC it was 97%. Further, the figures for the growth with 786-0 renal and with COLO 205 colon were 102% and 95%, respectively.

For `C=CC(=O)N1CC2(CC(n3nc(-c4ccc(Oc5ccccc5)cc4)c4c(N)ncnc43)C2)C1`, the growth was 15.8% in the assay on NCI-H226 lung; 31.1% in the assay on NCI-H322M lung; 35.7% with HOP-62 NSCLC; 40.5% in the assay with NCI-H460 lung; 39.2% in the assay with A549/ATCC NSCLC; 35.5% in the assay on 786-0 renal.

With `Clc1ccc(C2=NN(c3ccccc3)[C@H](c3cn(-c4ccccc4)nc3-c3ccccc3)C2)cc1`, the growth in the assay with NCI-H226 lung is 96.1%; in the assay with NCI-H322M lung, 101%; with HOP-62 NSCLC it was 108%; in the assay with NCI-H460 lung, 108%; in the assay on NCI-H522 lung, 91.5%; with A549/ATCC NSCLC, 97.8%. Also, the growth was 103% in the assay with 786-0 renal and 114% with COLO 205 colon.

In the case of `O=C(Nc1ccccc1O)c1ccc(NS(=O)(=O)c2cccc3cccnc23)cc1`, the growth in the assay with NCI-H226 lung is 50.3%; in the assay with NCI-H322M lung it was 48.3%; in the assay on HOP-62 NSCLC it was 38.3%; in the assay on NCI-H460 lung it was 40.2%; with NCI-H522 lung it was 37.7%; with A549/ATCC NSCLC it was 51.1%. Moreover, the growth in the assay with 786-0 renal is 71.9%; with COLO 205 colon it was 47.8%.

On to `Cc1ccc(N(CSc2ccc(Cl)cc2)CSc2ccc(Cl)cc2)cc1`, for which the growth in the assay on NCI-H226 lung is 71.9%; in the assay with NCI-H322M lung, 64.1%; in the assay with NCI-H460 lung, 14.3%; in the assay with HOP-92 NSCLC, 56.8%; in the assay with NCI-H522 lung it was 39.3%; with A549/ATCC NSCLC it was 28.5%. Moreover, the growth is 51.5% in the assay on 786-0 renal and 118% in the assay with COLO 205 colon.
